# Out of some 410,000 compounds screened, about 6,400 (1.6%) were called active. Inconclusive results (about 20%) are left out. Calls come from the whole dose curve; as a rule, active = well fitted inhibition curve with a large enough effect; inconclusive = small, poorly fitted or top-dose-only effect; inactive = no such curve, though single readings can be large or run the other way. The sample as a whole holds a higher share of actives than the screen did.
# Biological target: Glucagon-like peptide 1 receptor (Homo sapiens) (UniProt P43220)
# Sequence (P43220 whole entry, looked up): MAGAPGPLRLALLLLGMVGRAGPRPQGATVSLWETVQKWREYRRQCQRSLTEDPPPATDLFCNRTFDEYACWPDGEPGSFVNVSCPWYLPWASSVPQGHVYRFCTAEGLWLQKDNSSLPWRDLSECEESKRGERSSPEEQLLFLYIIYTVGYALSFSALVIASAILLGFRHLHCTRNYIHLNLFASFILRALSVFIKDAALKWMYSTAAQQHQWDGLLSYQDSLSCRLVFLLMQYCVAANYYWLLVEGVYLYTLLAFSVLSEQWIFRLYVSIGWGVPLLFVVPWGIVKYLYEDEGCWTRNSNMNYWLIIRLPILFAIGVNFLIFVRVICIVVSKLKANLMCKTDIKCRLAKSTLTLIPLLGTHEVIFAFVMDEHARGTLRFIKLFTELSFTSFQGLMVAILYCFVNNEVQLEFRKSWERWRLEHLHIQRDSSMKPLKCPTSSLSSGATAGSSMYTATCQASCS
# Test: qHTS of GLP-1 Receptor Inverse Agonists (Inhibition Mode); note: nearly all actives have a fitted effect of over 55% in size
# Details: HEK293 GLP-1R CRE-luciferase, luminescence, 24 h, GLP-1R form is constitutively active; series mostly up to 38.3 µM; activity change, negative = inhibition: at the top concentration
# Procedure, shortened: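 Using stably transfected HEK293 (constitutively active GLP-1R, cAMP-luciferase reporter), compounds were incubated 24 hr and luciferase measured by luminescence.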
# % is set by controls: 0 for no effect and ±100 for the full control effect; potency is the fitted concentration of half-maximal effect.
Structure (SMILES),"activity change, negative = inhibition",Potency
Cc1cccc(C(=O)N2c3nc(-c4ccco4)nn3C3(CCCCC3)[C@@H]3CCCC[C@@H]32)c1,–,11.2 µM (active)
Cc1ccn2c(-c3csc(Nc4ccc(C(=O)O)cc4)n3)c(C)nc2c1,-7.71% (inactive),–
COc1ccccc1C(CNC(=O)c1ccc(C)c(S(=O)(=O)N2CCCCC2)c1)N(C)C (stereo not given),-12.3% (inactive),–
O=[N+]([O-])c1ccc(N2CCN(S(=O)(=O)c3ccccc3)CC2)cc1N1CCc2ccccc2C1,58% (inactive),–
Cc1csc(=O)n1CCC(=O)OCC(=O)Nc1ccc(N2CCOCC2)cc1,1.06% (inactive),–
O=C(NCc1ccc(Cl)cc1)NCc1ccc(Cl)cc1,-0.855% [at 7.66 µM] (inactive),–
CO[C@@H]1CN(C)C(=O)c2cc(NC(=O)C3CC3)ccc2OC[C@H](C)N(C(=O)CN2CCOCC2)C[C@@H]1C,19.3% (inactive),–
Cc1cccc(NC(=S)N(CCN(C)C)C(C)c2ccco2)c1 (stereo not given),-25.9% (inactive),–
CN(C)CCCNC(=S)N1CCN(c2nc(-c3ccccc3)cs2)CC1,–,3.98 µM (active)
CCN(CC)C(=O)C1CCCN(Cc2cccc(Cl)c2)C1 (stereo not given),10.3% (inactive),–
CC(C)c1cc(C(=O)N/N=C/C(Br)=C/c2ccccc2)n[nH]1,–,8.91 µM (active)
CN1C[C@@H](CO)O[C@@H](n2cnc3c(N4CCN(CCO)CC4)ncnc32)C1,-6.73% (inactive),–
COc1ccc(N2C(=O)C(Cc3ccccc3)NC2=S)cc1 (stereo not given),22.3% (inactive),–
COc1ccc(/C=N/Nc2ncnc3sc4c(c23)CCCC4)cc1O,–,10 µM (active)
COc1ccc(-c2c(C#N)cnc(C)c2C)c(O)c1OC,-2.78% (inactive),–
C/C(=N\NC(=O)C(N)=O)c1ccc2c(c1)OCCO2,8.58% (inactive),–
COc1cccc(CNC(=O)c2n[nH]c3ccccc23)c1,4.09% (inactive),–
S=C(Nc1ccc(Cl)cc1Cl)N1CCCC1,7.41% (inactive),–
Cn1cc(CCC(=O)N2CCCC(C(=O)c3ccc(C(C)(C)C)cc3)C2)cn1 (stereo not given),–,10 µM (active)
CC(OC(=O)c1cccc(S(=O)(=O)N2CCOCC2)c1)C(=O)NCC1CCCCC1 (stereo not given),-10.6% (inactive),–
CCc1c(C)nc2c(-c3ccccc3)c(C)nn2c1Nc1ccc(NC(C)=O)cc1,–,10 µM (active)
CCCCNC(=O)C[C@@H]1C[C@@]2(C(=O)OCC)CCC=C2N(Cc2ccco2)C1=O,4.25% (inactive),–
CC(=O)N1CCN(Cc2cc(=O)oc3cc(C)ccc23)CC1,8.45% (inactive),–

Structure (SMILES),"activity change, negative = inhibition",Potency
Cc1ccc([C@H]2N[C@]3(CCCN(Cc4ccccc4)C3=O)[C@H]3C(=O)N(Cc4ccccc4)C(=O)[C@@H]23)cc1,-28.2% (inactive),–
C[C@H]1CN([C@@H](C)CO)C(=O)CCCn2cc(nn2)CO[C@@H]1CN(C)C(=O)Nc1ccccc1,9.62% (inactive),–
CCC[C@@H]1C[C@@]1(CCC)[C@@H](NC(=O)c1ccccc1)c1ccc(C(=O)OC)cc1,–,5.01 µM (active)
CCc1ccccc1OCC(=O)Nc1ccc(C)c(S(=O)(=O)N2CCCCCC2)c1,–,8.91 µM (active)
O=C(NCc1ccccc1)C1CNCC(C(=O)NCc2ccccc2)C1 (stereo not given),-2.63% (inactive),–
CCOc1ccc(NS(=O)(=O)c2ccc(C(=O)NCC3CCCO3)cc2)cc1 (stereo not given),12% (inactive),–
O=C(Nc1cccc(Cc2ccccc2)c1)Nc1ccc2nc([C@@H]3O[C@H](CO)[C@@H](O)[C@H](O)[C@H]3O)[nH]c2c1,4.05% (inactive),–
COC(=O)[C@]12CCCCC=C1N(Cc1ccc3c(c1)OCO3)C(=O)[C@H](CC(=O)N1CCOCC1)C2,-70.8% (inactive),–
CNC(=O)C[C@H]1C(=O)N(Cc2ccccc2)C[C@@H]1CSC,3.07% (inactive),–
CC1(Oc2cccc(F)c2)CCN(Cc2ccccc2OC(F)F)C1 (stereo not given),-4.31% (inactive),–
O=S(=O)(c1ccc2ccccc2c1)N1CCN(S(=O)(=O)N2CCOCC2)CC1,-6.77% (inactive),–
CCc1noc(C)c1C(=O)Nc1nc2ccc(OC)cc2s1,0.249% (inactive),–
CC1CCCCN1C(=S)NCc1ccccc1 (stereo not given),0% (inactive),–
Cc1ccc(OCc2n[nH]c(=S)n2-c2ccccc2)cc1,-15.4% (inactive),–
Cc1ccc(S(=O)(=O)NCCC(=O)Nc2ccc(C)c(Cl)c2)cc1C,–,7.08 µM (active)
O=C(CCN1CCCCC1)Nc1ccc(F)c(F)c1,0.244% (inactive),–
Cn1c2ccccc2c2c(C(=O)N3CCN(c4ccc(F)cc4)CC3)cn(C3CCCC3)c(=O)c21,–,10 µM (active)
COc1ccc(C(=O)NCCCN2CCOCC2)cc1Br,3.74% (inactive),–
COc1ccc(S(=O)(=O)N2CCN(CC(=O)N3CCNC3=O)CC2)cc1OC,66.6% (inactive),–
CCCCCOc1ccc(CSC2=NCCN2)cc1[N+](=O)[O-],–,3.98 µM (active)
O=CNc1cc(-c2ccc(C(=O)N3CCOCC3)cc2)cn2c(-c3ccc(F)cc3)cnc12,-5.23% (inactive),–
CCN(CC)S(=O)(=O)c1ccc(Cl)c(C(=O)NCCN2CCOCC2)c1,12.5% (inactive),–

# Source: PubChem BioAssay AID624417 (National Center for Advancing Translational Sciences (NCATS), 2012)
